13 compounds from PubChem BioAssay (NCI) can be followed below.

About 83,000 compounds went through this panel and 20% of them were active in at least one assay; those are over-represented in the sample as a whole.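 Treatment: one concentration, 48 hours, 96-well format. Scoring: percent growth, with anything below 10 considered active.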 Activity calls are given as the source filed them.

The assay relates to MDA-MB-231 breast. Briefly: NCI-60 one-dose screen, 48 h (100 = growth as untreated, 0 = no growth, -100 = all killed). To be noted: 10 µM unless noted.
As to `COc1cc(C2=NN(C(C)=O)C(c3ccc(N4CCOCC4)cc3)C2)cc(OC)c1OC` (stereo not drawn), the growth is 92% (inactive).
Turning to `COc1ccc([C@H]2c3[nH]c4ccccc4c3C[C@@H]3C(=O)N(C4CCN(Cc5ccccc5)CC4)CC(=O)N23)c(OC)c1`, the growth was 77.7% (inactive).
Turning to `COc1ccc([C@H]2[C@H](O)C(=O)N2c2cc(OC)c(OC)c(OC)c2)cc1Cl`, the growth is 26.9% (inactive).
Next, `COc1ccc(/C=C/C(=O)c2nnn(-c3ccc(C(=O)O)cc3)c2C)cc1OC`: 96.7% (inactive); `O=[N+]([O-])c1ccc(-c2nnc(SCc3ccc(O)c4ncccc34)n2-c2ccccc2)cc1`: 24.8% (inactive); `O=C(NCCCNc1cc(-c2cn(-c3ccccc3)nc2-c2cccc(O)c2)ccn1)Nc1cccc(C(F)(F)F)c1`: 18.6% (inactive).
With `CC(C)C(=O)Nc1ccc(-c2nc(-c3cccc(O)c3)c(-c3ccnc(Br)c3)[nH]2)cc1`, the growth is 58.5% (inactive).
Next, `Cc1cc(F)cc(NS(=O)(=O)c2ccc(-c3cnc(C4CC4)o3)cc2)c1`: 30.5% (inactive).
Regarding `CCOC(=O)c1c(NCC(=O)Nc2cccc(Cl)c2)sc2c1CCCC2`, the growth is 86.5% (inactive).
On to `O=S(=O)(Nc1cc(Cl)cc(Cl)c1)c1ccc(-c2cnc(C3CC3)o2)cc1`, for which the growth was 47.5% (inactive).
For `COc1cc2c3c(n(CCCNC4CCC4)c(=O)c2cc1OC)-c1cc2c(cc1C3=O)OCO2` the value was -65.1% (active); for `CCOC(=O)Nc1cccc(-n2cnc3cc(-c4ccc(O)cc4)ccc32)c1`, 33.7% (inactive).
Consider `CC(=O)NC(C)(C)C(=O)N[C@@H](C)C(=O)NC(C)(C)C(=O)N[C@@H](C)C(=O)NC(C)(C)C(=O)N[C@@H](C)C(=O)N[C@@H](CCC(N)=O)C(=O)NC(C)(C)C(=O)N[C@H](C(=O)NC(C)(C)C(=O)NCC(=O)N[C@@H](CC(C)C)C(=O)NC(C)(C)C(=O)N1CCC[C@H]1C(=O)N[C@H](C(=O)NC(C)(C)C(=O)NC(C)(C)C(=O)N[C@@H](CCC(N)=O)C(=O)N[C@@H](CCC(N)=O)C(=O)N[C@H](CO)CC1CCCCC1)C(C)C)C(C)C`, for which the growth was 55.3% [5 µM] (inactive).
